Compound activity as filed in PubChem BioAssay.
Most compounds without a hit are left out; they make up all but 3.6% or so of the library.
TRHR ag: TRH receptor (human) agonism. activation, % at 2 µM. AID 493084. TRHR cells, calcium flux fluo-8, FDSS agonist mode. 360,000 compounds, 0.18% hits; further: 0% is about no effect
Target sequence (P34981 whole entry, looked up): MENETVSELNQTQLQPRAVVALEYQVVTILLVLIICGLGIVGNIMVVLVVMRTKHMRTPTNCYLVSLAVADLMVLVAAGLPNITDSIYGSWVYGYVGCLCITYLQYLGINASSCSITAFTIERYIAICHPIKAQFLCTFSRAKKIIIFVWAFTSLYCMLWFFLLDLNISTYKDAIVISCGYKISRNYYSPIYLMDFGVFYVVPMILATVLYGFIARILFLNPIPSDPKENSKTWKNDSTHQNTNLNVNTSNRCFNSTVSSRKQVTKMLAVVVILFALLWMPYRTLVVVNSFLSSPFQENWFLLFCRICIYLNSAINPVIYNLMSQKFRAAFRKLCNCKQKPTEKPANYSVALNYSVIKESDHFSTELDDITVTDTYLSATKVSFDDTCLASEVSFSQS
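In this calcium-flux screen, cells bearing human TRHR are dye-loaded with fluo-8, baselined for 10 cycles, then exposed to library compounds; positive kinetic calcium responses during the agonist phase mark hits, with TRH as control.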
D1 PAM: potentiators of human D1 dopamine receptor; P21728; potentiation, % at 10 µM; 360,000 compounds, 0.036% hits; HEK293 TREx D1 cells, calcium flux, dopamine EC20 potentiation; in the data active means potentiation above about 30%; further: 0% is about no effect
D1 ag: agonists of human D1 dopamine receptor | activation, % at 2 µM | AID 504660 | 360,000 compounds, 1% hits | HEK293 T-REx D1 cells, calcium flux, agonist mode; further: 0% is about no effect
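Inducible HEK293 T-REx D1 cells, force-coupled to calcium signalling, were plated at 4000 cells/well with tetracycline and held overnight at 30 C. After no-wash calcium dye loading, compound-evoked calcium rise over 180 s flagged agonists.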
TRHR PAM: TRH receptor (human) allosteric enhancement; TRHR cells, fluo-8 calcium fluorescence, EC20 TRH enhancement; enhancement, % at 2 µM; 360,000 compounds, 0.66% hits; in the data active means enhancement above about 30%; further: 0% is about no effect
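TRHR-expressing cells loaded with fluo-8 calcium dye were read kinetically (ex 480/em 530) during compound addition, then stimulated with an EC20 of TRH (10 nM final). Enhancement of the Gq-mediated intracellular calcium response was scored.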
LDHA inh: blocks human lactate dehydrogenase A. purified LDHA, NADH/diaphorase-resazurin fluorescence; hits give low values. activity change, % (values are at about 110 or 230 µM). 480,000 compounds, 0.15% hits; in the data active means activity change below about -30%;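 further: plate controls were DMSO wells for no effect and wells without enzyme for full effect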
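Remaining NADH was detected by diaphorase (0.133 mg/mL) converting 37 µM resazurin to fluorescent resorufin, read at 0 and 20 minutes. The preceding 5-minute room-temperature reaction used 2 nM LDHA, 0.2 mM sodium pyruvate and 0.06 mM NADH at pH 7.4.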
D1 antagonist: blocks dopamine activation of the human D1 receptor. P21728. HEK293 TREx D1 cells, calcium flux, dopamine EC80; hits give low values. activity change, negative = inhibition, % at 10 µM. 360,000 compounds, 3.2% hits; in the data active means activity change below about -30%; further: on the % scale 0 is the no-effect control and ±100 the full control effect
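Tetracycline-induced HEK293 T-REx cells with force-coupled D1 receptor were loaded with a no-wash calcium dye. Compound was added after a 10 s baseline and read kinetically for 180 s; EC80 dopamine was then added and calcium flux followed another 180 s.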
Numbers without * were called inactive. Unless noted, no stated cut-off is given here; in the data, active means activation above about 30%; inactive means the rest.

Cc1cc(C)n(C(=O)/C(C#N)=N/Nc2cc(Cl)cc(Cl)c2)n1 was read as TRHR ag 1, D1 PAM -6, D1 ag 20, TRHR PAM -9, LDHA inh -2 and D1 antagonist -34*.
Screening COc1cccc(C(=O)Nc2ccncc2)c1 returned TRHR ag 0, D1 PAM -9, D1 ag 3, TRHR PAM 0 and D1 antagonist -59*.
`O=C(CN1CCN(S(=O)(=O)N2CCOCC2)CC1)Nc1ccc(Cl)c(Cl)c1` gave TRHR ag 1, D1 PAM -8, D1 ag 14, TRHR PAM -6, LDHA inh -6 and D1 antagonist -49*.
Screening O=C(CCc1c[nH]c2ccccc12)N(Cc1ccc(F)cc1)C1CC1 returned LDHA inh 9.
For Cc1nn(CC(=O)NCCc2ccco2)c(=O)c2nn(-c3ccccc3)c(C)c12 the results were TRHR ag 0, D1 PAM -6, D1 ag 0, TRHR PAM 1, LDHA inh -12 and D1 antagonist 3.
For C/C(=N\Nc1ccc([N+](=O)[O-])cc1)c1ccc(N2CCOCC2)cc1 the results were TRHR ag 19, D1 PAM -2, D1 ag 39*, TRHR PAM 4, LDHA inh -3 and D1 antagonist -1.
For COC(=O)c1ccc(NC(=O)n2ncc3c(C)cccc32)cc1 the results were TRHR ag 1, D1 PAM 6, D1 ag 2, TRHR PAM 5, LDHA inh -2 and D1 antagonist -70*.
`Cc1cc([N+](=O)[O-])nn1Cc1ccc(C(=O)N/N=C/c2ccc(O)cc2O)cc1` gave TRHR ag 0, D1 PAM -5, D1 ag 1, TRHR PAM 3, LDHA inh -5 and D1 antagonist -33*.
`Cc1ccc2[nH]c3c(NCCN4CCOCC4)ncnc3c2c1` gave TRHR ag 0, D1 PAM -2, D1 ag 2, TRHR PAM 1, LDHA inh 5 and D1 antagonist -2.
For Cc1ccc(C(=O)C2CCN(C(=S)NCC3CCCO3)CC2)cc1 (stereo not drawn) the results were TRHR ag 0, D1 PAM -2, D1 ag 14, TRHR PAM -1, LDHA inh -4 and D1 antagonist -17.
`CN1CCN(c2ccc(S(=O)(=O)N3CCCCC3)cc2NC(=O)c2ccc3ccccc3c2)CC1` gave TRHR ag 2, D1 PAM -13, D1 ag 12, TRHR PAM 9, LDHA inh -6 and D1 antagonist -50*.
`CC(Sc1ccc2c(c1)OCCCO2)C(=O)c1c[nH]c2ccccc12` (stereo not drawn) gave LDHA inh 23.
`c1ccc(Sc2ccccc2CN2CCCC2)cc1` gave LDHA inh -23.
CN(C)c1ccc(/C=N/NC(=S)NCc2ccccc2)cc1 was read as TRHR ag 0, D1 PAM 0, D1 ag 1, TRHR PAM -4, LDHA inh 2 and D1 antagonist -83*.
CCN(CC1CCCN(CCc2cccc(OC)c2)C1)C(=O)C=C(C)C (stereo not drawn) was read as TRHR ag 0, D1 PAM -8, D1 ag 2, TRHR PAM -2, LDHA inh -1 and D1 antagonist -8.
COc1ccc(C(=O)NNC(=S)NC(=O)C(C)(C)C)cc1 was read as TRHR ag 79*, D1 PAM -4, D1 ag 306*, TRHR PAM -11, LDHA inh -9 and D1 antagonist -35*.
`O=C(Nc1nc2n(n1)C(c1ccccc1)C=C(c1ccc(Cl)cc1)N2)c1ccco1` (stereo not drawn) gave TRHR ag 22, D1 PAM -1, D1 ag 47*, TRHR PAM -2, LDHA inh 1 and D1 antagonist -1.
